Among all 4,100 compounds or so, about 1,600 (39%) were called active. Another 25% or so got no clear call; they are omitted. Calls follow the shape of the dose curve; as a rule, active = well fitted inhibition curve with a large enough effect; inconclusive = small, poorly fitted or top-dose-only effect; inactive = no such curve, though single readings can be large or run the other way. The list shows a part of the results. Entries that show only a call come without a potency.
Test: qHTS Validation assay for Inhibitors of Plasmodium falciparum Dd2 growth in vitro; also: nearly all actives have a fitted effect of over 70% in size
Settings: P. falciparum Dd2 in RBCs, SYBR Green growth, 72 h; series mostly up to 28.7 µM
How it was run: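 P. falciparum Dd2-infected red blood cells (2.5% hematocrit, 0.3% parasitemia) grown 72 h at 37 °C under 5% O2 with compounds in a titration, 29 uM to 0.5 nM final. Growth read as SYBR Green-1 fluorescence after ~16 h lysis; artesunate 300 nM as positive control.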
In the case of `Cc1ccc2c(c1)COc1c3ccc(C(=O)O)cc3nn1-2`, the Potency is reported as “inactive”.
For `Cc1cc(O)c(-c2ccnc3cc(-c4ccccc4)nn23)cc1Cl`, the Potency was 1.88 µM (active).
With `CC(C)CNC(=O)c1ccc2c(c1)NC(C)(CNc1ccccc1)CO2` (stereo unspecified) the Potency was “inactive”.
For `C/C=C/c1cc(CN2CCN(c3ccccc3)CC2)c(O)c(OC)c1`, the Potency was 5.96 µM (active).
For `Cc1ccoc1C(=O)Nc1ccc(CC(=O)O)cc1`, the Potency was “inactive”.
In the case of `O=C(c1ccco1)N1CC(Oc2cccc(-c3nc(-c4ccccc4)no3)c2)C1`, the Potency is reported as “inactive”.
For `Cc1cn2nc(C(=O)Nc3ccc(N(C)C)cc3)cc2c(N(C)Cc2ccccc2)n1`, the Potency was 15 µM (active).
In the case of `N#Cc1nc(Nc2cc(F)cc(F)c2)c2ncn(CC(F)F)c2n1`, the Potency is reported as 4.73 µM (active).
With `O=C(c1ccc2ncccc2c1)N1CCc2c(nc3cc[nH]n3c2=O)C1` the Potency was “inactive”.
In the case of `CCOCCCNc1nc2cc(OC)c(OC)cc2c2nc(-c3ccccc3)nn12`, the Potency is reported as 0.211 µM (active).
In the case of `Cc1ccccc1N(C(=O)c1snc(C(N)=O)c1N)C(C(=O)NCC1CCCO1)c1ccc(N(C)C)cc1` (stereo unspecified), the Potency is reported as 7.5 µM (active).
With `CC1=C(C(=O)Nc2ccc(C)cc2C)C(c2cc(Br)ccc2F)n2ncc(C(=O)Nc3ccc(C)cc3)c2N1` (stereo unspecified) the Potency was 1.5 µM (active).
In the case of `O=c1cc(-c2ccncc2)oc2c(-c3cccc(CO)c3)nccc12`, the Potency is reported as “inactive”.
For `COc1cc(NC(=O)Cn2c(=O)n(CC3CCC(C(=O)NCCc4ccccc4)CC3)c(=O)c3ccccc32)cc(OC)c1` (stereo unspecified), the Potency was 5.96 µM (active).
In the case of `COc1cccc(/C(C#N)=C/c2c(-c3ccc(Cl)cc3)nc3c(C)cccn23)c1`, the Potency is reported as 5.96 µM (active).
With `CNC(=O)[C@@H]1CN(Cc2cc(C(F)(F)F)ccc2Cl)C[C@H]1CO` the Potency was “inactive”.
In the case of `CC(NC(=O)Cc1cccc(F)c1)C(=O)N1CCN(c2ccccn2)CC1` (stereo unspecified), the Potency is reported as “inactive”.
For `Cc1noc(C)c1-c1cc2c(cc(C)n2C)c(NCCN(C)C)n1`, the Potency was “inactive”.
In the case of `Cn1c(=O)oc2cc(S(=O)(=O)CCC(=O)N3CCN(c4ccccc4F)CC3)ccc21`, the Potency is reported as “inactive”.
In the case of `O=c1[nH]c(C2CCCN(Cc3ccccn3)C2)nn1-c1ccc(Cl)cc1` (stereo unspecified), the Potency is reported as 2.37 µM (active).
With `COC(=O)C1=C(C)Nc2nnnn2C1c1ccccc1Cl` (stereo unspecified) the Potency was “inactive”.
For `O=[S+]1([O-])NCC2(CCN(CC3CC3)CC2)Nc2ccccc21`, the Potency was “inactive”.
For `CC(C)(C)OC(=O)N1CCC(CNC(=O)c2ccc(F)cc2)CC1`, the Potency was “inactive”.
For `CCN1CCN(Cc2ccc(NC(=O)c3cc(NC(=O)c4cnn(-c5ccccc5)c4N)cc(OC)c3)cc2C(F)(F)F)CC1`, the Potency was 2.11 µM (active).
In the case of `CCn1ncc(CN2CCCC23CCN(c2cc(C)nc4ccccc24)CC3)c1C`, the Potency is reported as 5.31 µM (active).
For `Cn1c(=O)c(=O)n(C)c2cc(N3CCCC3)c(NC(=O)c3ccccc3F)cc21`, the Potency was “inactive”.
With `CCCS(=O)(=O)N1CC(=O)N(c2cccc(F)c2)C(C)(C(=O)NC2CCCCCC2)C1` (stereo unspecified) the Potency was “inactive”.
For `Cc1ccc(Cl)cc1N1CCN(C(=O)c2cn(CC(C)C)c(=O)c3c2c2ccccc2n3C)CC1`, the Potency was 3.35 µM (active).
In the case of `CCCC1=Nc2cc(C(=O)NCCCN3CCCCC3CC)ccc2Sc2ccc(C)cc21` (stereo unspecified), the Potency is reported as 9.44 µM (active).
With `COc1ccc(C2=C(Nc3ccc(C)cc3)c3ccccc3C2=O)cc1` the Potency was 4.73 µM (active).
In the case of `CNC(=O)[C@@H]1CN(Cc2ccc(C#N)cc2)C[C@H]1COC`, the Potency is reported as “inactive”.
For `O=C1CC(c2ccccc2)N(Cc2ccncc2)CCCN(S(=O)(=O)c2cccc(F)c2)CCN1` (stereo unspecified), the Potency was 4.73 µM (active).
With `CCc1ccc(CN(Cc2ccco2)C(=O)c2cc(-c3ccc(Cl)cc3)on2)cc1` the Potency was “inactive”.
In the case of `CCCc1nnc(C[C@@H]2C[C@@H](C(C)C)[C@H](CN3CCC[C@H]3CO)C=C2C)o1`, the Potency is reported as 17.2 µM (active).
For `CC1CCCCN1c1ccc(N)cc1C(N)=O` (stereo unspecified), the Potency was “inactive”.
In the case of `COC(=O)[C@@H]1Cc2ncn(C(C)C)c2CN1S(=O)(=O)c1cccc(C(F)(F)F)c1`, the Potency is reported as “inactive”.
In the case of `Cc1cc(/C(N)=N/OC(=O)c2ccccc2Cl)no1`, the Potency is reported as “inactive”.
With `CCN1CCN(Cc2ccc(NC(=O)c3cc(NC(=O)c4nccnc4N)cc(OC)c3)cc2C(F)(F)F)CC1` the Potency was 4.73 µM (active).
For `COc1ccc(NC2=C(c3ccc(C(F)(F)F)cc3)C(=O)c3ccccc32)cc1`, the Potency was 2.11 µM (active).
In the case of `COc1ncc(-c2cc(C(=O)NCc3c(C)cc(C)[nH]c3=O)c3c(c2)N(C(C)C)CCO3)cn1`, the Potency is reported as 9.44 µM (active).
With `C#CCN(C)Cc1nc(C2(O)CCN(C(C)=O)CC2)cs1` the Potency was “inactive”.
For `COc1ccc(C(=O)N2CCC3(CC2)CC(C(C)C)=NO3)cc1`, the Potency was “inactive”.
For `CCn1c(/C=C/c2cc(Br)ccc2O)nc2ccccc2c1=O`, the Potency was 4.22 µM (active).
For `CC(=O)Nc1ccc(CN2CCC3(CC2)CNc2ccccc2[S+](=O)([O-])N3)cc1`, the Potency was “inactive”.
In the case of `O=C(Nc1ccc(-c2nnc3n2CCCC3)cc1)c1ccc2ccccc2n1`, the Potency is reported as “inactive”.
In the case of `COc1ccc(-c2cc(C(F)(F)F)nc(SCCC(=O)Nc3cc(C)ccc3O)n2)cc1`, the Potency is reported as 1.88 µM (active).
In the case of `COCCNC(=O)c1ccc(OC2CCN(C/C=C/c3ccc(F)cc3)CC2)c(Cl)c1`, the Potency is reported as 10.6 µM (active).
In the case of `CN(C)CC1(O)CCC2(CCN(C(=O)c3nccc4ccccc34)CC2)CC1`, the Potency is reported as “inactive”.
With `CC(=O)c1ccc(NC(=O)c2noc3c2CCC3)cc1` the Potency was “inactive”.
In the case of `CCO[C@H]1OC(C(=O)N2CCN(Cc3ccccc3)CC2)=C[C@@H](C2CCCCC2)[C@@H]1CCCO`, the Potency is reported as “inactive”.
With `CN(Cc1ccc(-c2ccccc2)cc1)C(=O)C1CC1` the Potency was “inactive”.
With `CCn1ccc2ccc(CN3CCCC(O)(CN4CCCC4)C3)cc21` (stereo unspecified) the Potency was 7.5 µM (active).
With `COc1cc(O)c(C(CCN2CCN(c3ccccc3)CC2)c2ccc3c(c2)OCO3)c(OC)c1` (stereo unspecified) the Potency was 0.842 µM (active).
With `CC1CN(C(=O)Nc2ccc(C(=O)NCCc3ccccc3)cc2)c2ccccc2S1` (stereo unspecified) the Potency was “inactive”.
For `CC(C)(C)C(=O)NC(=S)Nc1ccccc1N1CCCC1`, the Potency was “inactive”.
With `COc1ccc(-c2nnc(C[C@@H]3C[C@@H](C(C)C)[C@H](CNCc4cccnc4)C=C3C)o2)cc1` the Potency was 6.68 µM (active).
For `COc1ccc(C(=O)NCc2nnc3ccc(-c4ccc(Cl)cc4)nn23)cc1F`, the Potency was “inactive”.
For `O=C(c1nc(-c2cccc(C(F)(F)F)c2)c2cnccn12)N1CCCC1`, the Potency was 10.6 µM (active).
For `O=C1CCC2(CCN1)CCN(C(=O)C1CCCCC1)CC2`, the Potency was “inactive”.
For `CCCC(=O)N=C1SC2CS(=O)(=O)CC2N1c1ccc(CC)cc1` (stereo unspecified), the Potency was “inactive”.
For `Cc1nc(CCNC(=O)C2CC2)no1`, the Potency was “inactive”.
With `O=C1NCc2ccccc2CC12CCN(Cc1ccccc1F)CC2` the Potency was “inactive”.
In the case of `COc1ccc(-c2oc3ccccc3c2C#Cc2cncn2C)cc1`, the Potency is reported as 1.06 µM (active).
With `COCc1cc(=O)n(CC(=O)NCc2cccc(OC)c2)c(N2CCOCC2)n1` the Potency was “inactive”.
With `COc1ccc(Nc2c(-c3cc(Br)ccc3O)nc3ncccn23)cc1OC` the Potency was 4.73 µM (active).
In the case of `Oc1cc(Nc2ccc(N3CCCCC3)cc2)cc2cccnc12`, the Potency is reported as 0.842 µM (active).
With `N#CC(=C1CCCC1)c1nc(-c2ccccc2O)cs1` the Potency was 9.44 µM (active).
With `CC1(COc2ccccc2)COc2ccc(C(=O)NCc3cnccn3)cc2N1` (stereo unspecified) the Potency was “inactive”.
For `Cc1ccc(S(=O)(=O)c2nc(S(=O)(=O)c3ccccc3)sc2NCCCOC(C)C)cc1`, the Potency was 0.596 µM (active).
With `Cc1cc(Nc2ccc(Br)c(C)c2)n2nc(C)nc2n1` the Potency was 1.33 µM (active).
With `Cc1cccc(Oc2nc(-c3ccccn3)nc3ccccc23)c1` the Potency was 7.5 µM (active).
For `O=C1NCCCCCCN(C(=O)c2cnccn2)[C@H]2CCCC[C@@H]12`, the Potency was “inactive”.
With `CC(Oc1ccc(F)cc1)C(=O)Nc1cc(Cl)ccc1-n1cncn1` (stereo unspecified) the Potency was 6.68 µM (active).
In the case of `COc1cccc(CN(C)C(=O)CCc2nnc(-c3ccsc3)o2)c1`, the Potency is reported as “inactive”.
For `CCCCN(C)CCCNC(=O)Cn1ncc2c3ccccc3n(Cc3cc(C)ccc3C)c2c1=O`, the Potency was 0.75 µM (active).
For `O=C(COC(=O)c1cccc(Br)c1)NCCNC(=O)COC(=O)c1cccc(Br)c1`, the Potency was “inactive”.
For `O=[N+]([O-])c1ccc(S(=O)(=O)N2CCn3cccc3C2c2ccc(Br)cc2)cc1` (stereo unspecified), the Potency was 5.96 µM (active).
In the case of `COc1ccc(OCCn2cc(C(=O)c3ccco3)c3ccccc32)cc1`, the Potency is reported as 2.11 µM (active).
With `O=C(c1[nH]nc2c1COc1ccccc1-2)N1CCC(Cc2nncn2CC2CC2)CC1` the Potency was “inactive”.
For `Cc1cn2nc(C(=O)Nc3ccc4c(c3)OCCO4)cc2c(N(C)Cc2ccccc2)n1`, the Potency was “inactive”.
With `COc1ccc(/C=C/C(=O)NCCc2ccc(OC)c(OC)c2)cc1` the Potency was “inactive”.
With `NS(=O)(=O)c1ccc(N/N=C/c2cn(-c3ccccc3)nc2-c2cccs2)cc1` the Potency was 0.335 µM (active).
For `COc1cc2ccccc2cc1C(=O)N1CC(C)CC(C)C1` (stereo unspecified), the Potency was 2.37 µM (active).
With `CCOCc1cnc(C)nc1NCC(=O)c1c(C)[nH]c2cc(C)ccc12` the Potency was 4.22 µM (active).
For `O=C(Cn1cc(C(=O)c2ccncc2)c(=O)c2cc(F)ccc21)Nc1ccc(Cl)cc1`, the Potency was “inactive”.
With `COc1ccc(C(=O)NCc2nnc3ccc(-c4ccc(F)cc4)nn23)c(OC)c1` the Potency was “inactive”.
In the case of `CCc1ccc(CN(C(=O)c2cc3ccccc3oc2=O)C2CCS(=O)(=O)C2)cc1` (stereo unspecified), the Potency is reported as “inactive”.
For `CC(C)(C)c1ccc(-c2cc(C[C@H]3CNCC[C@H]3CC(=O)N3CCN(c4ccccn4)CC3)no2)cc1`, the Potency was 15 µM (active).
In the case of `Cc1ccsc1CN1CC(Oc2ccccc2C(=O)NC2CC2)C1`, the Potency is reported as “inactive”.
For `CCn1cc(C(=O)N[C@@H](CCSC)C(=O)NC(C)(C)CO)c(=O)c2cc3c(cc21)OCO3`, the Potency was 2.99 µM (active).
In the case of `Cc1ccccc1NC(=O)Cn1c(=O)n(-c2ccccc2)c(=O)c2c1cc(C)n2C`, the Potency is reported as “inactive”.
For `O=C(CN1CCN(C(=O)c2ccco2)CC1)Nc1cc(Cl)ccc1Cl`, the Potency was 5.96 µM (active).
With `c1ccc(Nc2cc3c(cn2)CN(Cc2ccc4[nH]ccc4c2)CCN3)cc1` the Potency was 1.37 µM (active).
With `COc1ccc(CN2CCCCCNC(=O)CC2c2ccccc2)cc1Cn1ccnc1` (stereo unspecified) the Potency was 9.44 µM (active).
In the case of `Cc1ccccc1NC(=O)c1cc2c(-c3ccccc3)nn(-c3ccccc3)c2s1`, the Potency is reported as 11.9 µM (active).
In the case of `Cc1ccc(CNCC(O)(c2ccccc2)c2ccc(Cl)cc2)cc1` (stereo unspecified), the Potency is reported as 2.99 µM (active).
Potency is read from the fitted curve at half-maximal effect.
